Measurements as given in PubChem BioAssay.
Values joined by “and” are separate entries in the source; they are usually repeats but may differ in a detail not shown here. Equal entries are not always repeated. Records with an inconclusive call do not appear. Active and inactive are the calls of the source. Unless noted, cut-off not given; nearly all actives show AC50 up to about 26 µM.

Key:
[1] = growth inhibition of DIPG glioma cells, dose response, cell-based, SU-DIPG-XVII, MIPE5.0, CellTiter-Glo, qHTS (AID 1347060); details: SU-DIPG-XVII viability, CellTiter-Glo ATP luminescence;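 on AC50: cells exposed to compound for 48 hours before viability readout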
[2] = growth inhibition of DIPG glioma cells, dose response, cell-based, JHH-DIPG-1, MIPE4.0, CellTiter-Glo, qHTS (AID 1347062; cut-off not given, nearly all actives have AC50 up to about 27 µM;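 further: cells exposed to compound for two days before readout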); details: JHH-DIPG-1 viability, CellTiter-Glo ATP luminescence
[3] = growth inhibition of DIPG glioma cells, dose response, cell-based, SU-DIPG-IV, MIPE4.0, CellTiter-Glo, qHTS (AID 1347063; cut-off not given, nearly all actives have AC50 up to about 30 µM;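 further: compound exposure lasted 48 hours before the viability readout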); details: SU-DIPG-IV viability, CellTiter-Glo ATP luminescence
[4] = growth inhibition of DIPG glioma cells, dose response, cell-based, SU-DIPG-XIII, MIPE5.0, CellTiter-Glo, qHTS (AID 1347064; cut-off not given, nearly all actives have AC50 up to about 23 µM;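 on AC50: cells exposed to compound for 48 hours before the viability read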); details: SU-DIPG-XIII viability, CellTiter-Glo ATP luminescence
[5] = viability loss in pontine glioma line – cell-based, SU-DIPG-XXV, MIPE5.0, CellTiter-Glo, qHTS, dose response (AID 1347065); details: CellTiter-Glo ATP luminescence;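 further: cells exposed to compound for 48 hours before ATP readout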
[6] = SU-DIPG-VI glioma cell viability, MIPE4.0 library, CellTiter-Glo luminescence, qHTS (AID 1347066; cut-off not given, nearly all actives have AC50 up to about 30 µM;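 further: cells exposed to compound for 48 hours before readout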); details: CellTiter-Glo ATP luminescence
[7] = JHH-DIPG-1 glioma cell viability, MIPE5.0 library, CellTiter-Glo luminescence, qHTS (AID 1347067); details: JHH-DIPG-1 glioma viability, CellTiter-Glo ATP luminescence;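 further: cells exposed to compound for 48 hours before readout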
[8] = SU-DIPG-XXV glioma cell viability, MIPE5.0 library, qHTS (AID 1347068; cut-off not given, nearly all actives have IC50 up to about 30 µM;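 on IC50: cells exposed to compound for 48 hours before viability readout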)
[9] = sensitizers of A549 cells to miR-34 induction, primary screen, imaging, A549 dox-inducible miR-34, nuclei and caspase counts (AID 1347080;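 active means compounds whose cell count with miR-34 switched on is under 0.7 times the count with it off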); details: A549 miR-34 inducible, Hoechst nuclei count, 48 h
[10] = survival rescue of mitochondrial mutant cells in low glucose, primary screen, MELAS cybrids, Rieske KO mouse fibroblasts, CellTiter-Glo (AID 1508586;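 active means mean z-score across replicates of 1.96 or higher in either the MELAS or the Rieske mutant cell line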;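 further: z relative to plate mean and SD of compound and empty wells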)
[11] = stronger effect = lower value, cell number ratio, induced over uninduced
[12] = measured here: relative caspase fold change +Dox/-Dox
[13] = measured here: total cells with miR-34 induction, stronger effect = lower value
[14] = measured here: total cells without miR-34 induction
[15] = MELAS cybrid survival, CellTiter-Glo 48 h, stronger effect = higher value
[16] = Rieske KO mouse fibroblast survival, CellTiter-Glo 72 h

CC[C@H]1/C=C\C=C/C[C@@H](C)[C@H](O)[C@@](C)(O)C(=O)[C@@H](C)[C@H](O)[C@@H](C)C(=O)[C@@H](C)[C@H](O)[C@@H](C)/C=C/C(=O)O[C@@H]2[C@H](C)[C@H](CC1)O[C@]1(CC[C@H](C)[C@H](C[C@@H](C)O)O1)[C@H]2C
active: AC50 [1] 10500 nM | AC50 [2] 20900 nM | AC50 [3] 10500 nM | AC50 [4] 7420 nM | AC50 [5] 5.25 nM | AC50 [6] 6620 nM | AC50 [7] 66.1 nM

C[C@H]1[C@H](O)[C@@H](C)/C=C/C=C/CC/C=C/C=C/C=C/C=C/[C@H](O[C@@H]2O[C@H](C)[C@@H](O)[C@H](N)[C@@H]2O)C[C@@H]2O[C@](O)(C[C@@H](O)[C@H](O)CC[C@@H](O)C[C@@H](O)C[C@@H](O)CC(=O)O[C@H]1C)C[C@H](O)[C@H]2C(=O)O
inactive: outcome [1] | outcome [4] | outcome [5] | outcome [7] | outcome [8]

O=C(Nc1ccncc1)C(=O)c1cn(Cc2ccc(Cl)cc2)c2ccccc12
inactive: outcome [6]
active: AC50 [1] 295 nM | AC50 [2] 296 nM | AC50 [4] 1660 nM | AC50 [5] 148 nM | AC50 [7] 417 nM | IC50 [8] 372 nM

COc1ccc(N(C(=O)Oc2c(C)cccc2C)c2ccnc(Nc3ccc(N4CCN(C)CC4)cc3)n2)c(OC)c1
0.474: fold change [9, 12]
7250: cell count [9, 14]
-1.32: z-score [10, 16]
active: AC50 [1] 10500 nM | AC50 [4] 14800 nM | AC50 [5] 10500 nM | AC50 [7] 16600 nM | IC50 [8] 20900 nM
inactive: outcome [6] | fold change [9, 11] 0.826 | z-score [10, 15] 0.0994
5990: cell count [9, 13]

COC(=O)[C@@]12OC[C@]34[C@H]([C@@H](O)[C@@H]1O)[C@@]1(C)CC(=O)C(O)=C(C)[C@@H]1C[C@H]3OC(=O)[C@H](OC(=O)/C=C(\C)C(C)C)[C@@H]24
active: AC50 [1] 29.5 nM | AC50 [4] 59 nM | AC50 [5] 10.5 nM | AC50 [7] 52.5 nM | IC50 [8] 5900 nM

COc1cc(C)[nH]c(=O)c1CNC(=O)c1c(C)n([C@H](C)C2CCN(CC(F)(F)F)CC2)c2ccccc12
inactive: outcome [1] | outcome [5] | outcome [7]

O=c1[nH]c2ccc(Cl)cc2c(N[C@@H]2CN3CCC2CC3)c1-c1nc2ccccc2[nH]1
active: AC50 [1] 2630 nM | AC50 [2] 1870 nM | AC50 [3] 1660 nM | AC50 [4] 3320 nM | AC50 [5] 3720 nM | AC50 [7] 3320 nM | IC50 [8] 8330 nM

CN1[C@@H]2CC(O)C[C@H]1[C@@H]1O[C@@H]12 (some centres undefined)
8400 and 9480: cell count [9, 13]
active: AC50 [3] 16600 nM | AC50 [6] 16600 nM
0.912 and 0.808: fold change [9, 12]
inactive: outcome [1] | outcome [4] | outcome [5] | outcome [7] | outcome [8] | fold change [9, 11] 0.909 and 0.934 | z-score [10, 15] -0.234 and -0.344
9240 and 10200: cell count [9, 14]
-0.606 and 0.658: z-score [10, 16]

CC(=O)OC[C@H]1O[C@@H]([S-])[C@H](OC(C)=O)[C@@H](OC(C)=O)[C@@H]1OC(C)=O.CC[PH+](CC)CC.[Au]
active: AC50 [1] 1050 nM | AC50 [4] 1660 nM | AC50 [5] 1180 nM | AC50 [7] 1320 nM | IC50 [8] 2630 nM
